Our source for the binding signal values is publication PMC7862700, “An all-to-all approach to the identification of sequence-specific readers for epigenetic DNA modifications on cytosine”.

Holding throughout (test): DAPPL (digital affinity profiling via proximity ligation, sequencing); 10 mM Tris-HCl pH 7.5, 50 mM NaCl, 1 mM DTT, 4% glycerol, room temperature, 30 min; GST-TFs on glutathione beads, 16-mer random dsDNA library, 0.1% formaldehyde crosslink after washing; high values mean tight binding
Conditions in all cases: protein: recombinant; tags: N-terminal GST; dsDNA, one strand shown

For one test, the target named is T1, FLI1 (Homo sapiens, UniProt Q01543 1-452).
T1 sequence: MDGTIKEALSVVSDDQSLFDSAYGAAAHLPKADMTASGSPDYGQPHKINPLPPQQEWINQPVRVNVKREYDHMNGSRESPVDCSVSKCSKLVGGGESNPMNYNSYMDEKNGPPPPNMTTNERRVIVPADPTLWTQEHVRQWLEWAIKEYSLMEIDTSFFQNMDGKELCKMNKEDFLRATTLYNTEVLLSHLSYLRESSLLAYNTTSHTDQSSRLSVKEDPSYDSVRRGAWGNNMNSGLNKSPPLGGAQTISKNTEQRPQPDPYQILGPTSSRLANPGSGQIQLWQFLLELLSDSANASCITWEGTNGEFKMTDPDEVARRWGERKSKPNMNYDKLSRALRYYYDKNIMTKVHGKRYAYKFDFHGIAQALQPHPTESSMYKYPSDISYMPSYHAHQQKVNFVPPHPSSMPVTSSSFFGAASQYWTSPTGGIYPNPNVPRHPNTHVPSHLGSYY
The gist of the method:
(§1)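 Each value of binding signal is a hexamer's read frequency for a factor divided by the same hexamer's frequency in the tag-only sample. Barcoded, bead-captured GST fusions of human transcription factors made in yeast were pooled with that sample and incubated with 200 nmole of a random double-stranded 16-mer DNA library in Tris/NaCl/DTT/glycerol buffer at room temperature for 30 min. Washing, 0.1% formaldehyde crosslinking, proximity ligation, PCR and Illumina NextSeq500 sequencing followed.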

Another test deals with T2, ELK4 (Homo sapiens, UniProt P28324-2 1-405).
T2 sequence: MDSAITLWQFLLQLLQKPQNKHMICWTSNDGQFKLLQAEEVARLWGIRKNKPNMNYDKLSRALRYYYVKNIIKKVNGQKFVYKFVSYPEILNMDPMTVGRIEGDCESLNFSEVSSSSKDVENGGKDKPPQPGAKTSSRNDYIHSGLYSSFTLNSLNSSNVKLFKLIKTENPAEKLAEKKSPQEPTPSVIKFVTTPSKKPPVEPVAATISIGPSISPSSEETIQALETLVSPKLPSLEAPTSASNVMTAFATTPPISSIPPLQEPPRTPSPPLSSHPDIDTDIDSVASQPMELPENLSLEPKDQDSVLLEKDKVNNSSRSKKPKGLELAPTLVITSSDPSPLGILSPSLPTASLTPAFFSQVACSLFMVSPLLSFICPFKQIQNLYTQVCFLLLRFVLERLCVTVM
The method in brief: as §1

For another test, the target named is T3, ETV2 (Homo sapiens, UniProt O00321 1-342).
T3 sequence: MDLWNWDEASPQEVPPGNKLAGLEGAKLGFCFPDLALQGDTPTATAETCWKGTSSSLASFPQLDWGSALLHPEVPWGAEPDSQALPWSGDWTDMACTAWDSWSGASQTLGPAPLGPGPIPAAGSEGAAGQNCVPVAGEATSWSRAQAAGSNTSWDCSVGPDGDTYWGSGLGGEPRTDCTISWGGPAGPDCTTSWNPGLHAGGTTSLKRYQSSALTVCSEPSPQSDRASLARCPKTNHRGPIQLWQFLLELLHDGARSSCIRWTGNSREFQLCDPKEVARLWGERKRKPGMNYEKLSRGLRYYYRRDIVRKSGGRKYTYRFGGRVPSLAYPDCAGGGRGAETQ
The gist of the method:
as §1

The next test deals with T4, ELF3 (Homo sapiens, UniProt P78545 1-371).
T4 sequence: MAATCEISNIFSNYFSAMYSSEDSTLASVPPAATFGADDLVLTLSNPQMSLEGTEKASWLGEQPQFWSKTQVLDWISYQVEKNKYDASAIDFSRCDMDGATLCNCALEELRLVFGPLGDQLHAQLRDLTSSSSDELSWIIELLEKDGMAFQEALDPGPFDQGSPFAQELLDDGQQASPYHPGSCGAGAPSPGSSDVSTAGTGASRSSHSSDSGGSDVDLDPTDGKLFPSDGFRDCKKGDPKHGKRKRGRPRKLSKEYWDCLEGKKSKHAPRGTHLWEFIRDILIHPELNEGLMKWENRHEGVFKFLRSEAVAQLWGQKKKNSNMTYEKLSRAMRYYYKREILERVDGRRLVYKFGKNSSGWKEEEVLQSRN
The gist of the method:
as §1

A further test has as its target ETV1 (Homo sapiens, UniProt P50549 1-477). The method in brief: as §1
The next test addresses T5, ERF (Homo sapiens, UniProt P50548 1-548).
T5 sequence: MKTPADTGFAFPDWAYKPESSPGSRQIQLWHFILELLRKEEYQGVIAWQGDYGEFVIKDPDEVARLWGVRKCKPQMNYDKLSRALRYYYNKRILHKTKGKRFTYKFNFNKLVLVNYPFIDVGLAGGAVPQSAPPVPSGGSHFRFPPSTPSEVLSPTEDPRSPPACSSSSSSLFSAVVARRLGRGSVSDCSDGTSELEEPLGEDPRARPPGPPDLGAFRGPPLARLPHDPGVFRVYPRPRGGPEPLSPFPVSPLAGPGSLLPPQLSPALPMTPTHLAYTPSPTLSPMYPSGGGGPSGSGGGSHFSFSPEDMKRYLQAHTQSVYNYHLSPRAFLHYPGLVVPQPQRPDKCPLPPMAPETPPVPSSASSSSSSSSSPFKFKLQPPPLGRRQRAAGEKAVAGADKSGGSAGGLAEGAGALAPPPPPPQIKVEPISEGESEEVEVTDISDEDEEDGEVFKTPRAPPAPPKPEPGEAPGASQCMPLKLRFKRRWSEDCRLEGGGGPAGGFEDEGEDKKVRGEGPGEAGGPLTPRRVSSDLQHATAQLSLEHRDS
The gist of the method:
as §1

For a further test, the target named is T6, ETV3L (Homo sapiens, UniProt Q6ZN32 1-361).
T6 sequence: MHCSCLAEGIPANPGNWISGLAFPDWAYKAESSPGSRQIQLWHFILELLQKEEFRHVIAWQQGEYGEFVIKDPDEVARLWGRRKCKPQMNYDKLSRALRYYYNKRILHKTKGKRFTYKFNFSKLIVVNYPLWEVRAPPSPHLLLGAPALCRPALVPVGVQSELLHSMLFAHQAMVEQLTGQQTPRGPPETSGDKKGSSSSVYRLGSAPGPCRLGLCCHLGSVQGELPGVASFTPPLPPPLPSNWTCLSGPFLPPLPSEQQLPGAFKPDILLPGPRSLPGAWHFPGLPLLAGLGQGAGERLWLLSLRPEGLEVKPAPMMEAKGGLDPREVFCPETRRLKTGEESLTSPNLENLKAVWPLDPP
The gist of the method:
as §1

For a further test, the target named is T7, GABPA (Homo sapiens, UniProt Q06546 1-454).
T7 sequence: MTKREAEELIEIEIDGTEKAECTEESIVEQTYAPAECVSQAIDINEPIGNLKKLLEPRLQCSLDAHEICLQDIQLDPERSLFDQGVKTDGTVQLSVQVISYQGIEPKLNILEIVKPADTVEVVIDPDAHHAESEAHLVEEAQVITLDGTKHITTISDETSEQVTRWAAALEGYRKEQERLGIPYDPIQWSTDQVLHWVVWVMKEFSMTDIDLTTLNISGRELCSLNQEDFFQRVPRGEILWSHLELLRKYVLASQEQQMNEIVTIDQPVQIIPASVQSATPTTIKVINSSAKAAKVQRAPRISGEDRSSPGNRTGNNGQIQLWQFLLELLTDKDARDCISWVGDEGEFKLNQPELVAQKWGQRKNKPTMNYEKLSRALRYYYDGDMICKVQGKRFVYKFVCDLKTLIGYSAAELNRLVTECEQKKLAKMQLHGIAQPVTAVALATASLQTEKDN
The gist of the method:
as §1

In the next test the target is ELF1 (Homo sapiens, UniProt P32519 1-619). The method in brief: as §1
ELF1, sequence (P32519 whole entry): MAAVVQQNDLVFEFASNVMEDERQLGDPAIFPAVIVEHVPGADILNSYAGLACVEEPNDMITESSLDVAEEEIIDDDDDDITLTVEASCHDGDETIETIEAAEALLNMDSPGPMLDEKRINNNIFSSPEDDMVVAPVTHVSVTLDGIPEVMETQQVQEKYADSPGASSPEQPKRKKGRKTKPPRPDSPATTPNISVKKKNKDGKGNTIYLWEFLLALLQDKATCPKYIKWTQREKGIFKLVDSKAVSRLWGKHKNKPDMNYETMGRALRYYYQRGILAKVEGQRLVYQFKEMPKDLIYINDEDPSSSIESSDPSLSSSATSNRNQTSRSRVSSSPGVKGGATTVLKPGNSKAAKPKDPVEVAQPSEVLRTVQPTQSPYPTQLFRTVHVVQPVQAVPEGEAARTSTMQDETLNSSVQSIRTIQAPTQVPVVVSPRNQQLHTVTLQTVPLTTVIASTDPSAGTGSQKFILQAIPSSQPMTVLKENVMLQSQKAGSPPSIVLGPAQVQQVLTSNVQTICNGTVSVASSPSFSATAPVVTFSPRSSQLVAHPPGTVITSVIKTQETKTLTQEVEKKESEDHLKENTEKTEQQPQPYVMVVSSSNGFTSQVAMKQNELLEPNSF
The next test addresses T8, ELK3 (Homo sapiens, UniProt P41970 1-407).
T8 sequence: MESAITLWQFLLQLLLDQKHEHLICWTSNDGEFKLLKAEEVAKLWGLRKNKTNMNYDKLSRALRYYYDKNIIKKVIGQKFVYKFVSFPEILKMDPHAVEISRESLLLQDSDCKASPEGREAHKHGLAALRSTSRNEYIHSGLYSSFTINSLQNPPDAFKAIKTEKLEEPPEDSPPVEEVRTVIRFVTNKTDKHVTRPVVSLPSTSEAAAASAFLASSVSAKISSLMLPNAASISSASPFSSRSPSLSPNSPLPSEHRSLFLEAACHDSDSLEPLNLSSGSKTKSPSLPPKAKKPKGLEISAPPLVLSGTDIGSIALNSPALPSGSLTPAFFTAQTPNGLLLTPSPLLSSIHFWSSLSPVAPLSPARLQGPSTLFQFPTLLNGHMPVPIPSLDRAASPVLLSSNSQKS
The method in brief:
as §1

The target in a further test is T9, ETS2 (Homo sapiens, UniProt P15036 1-469).
T9 sequence: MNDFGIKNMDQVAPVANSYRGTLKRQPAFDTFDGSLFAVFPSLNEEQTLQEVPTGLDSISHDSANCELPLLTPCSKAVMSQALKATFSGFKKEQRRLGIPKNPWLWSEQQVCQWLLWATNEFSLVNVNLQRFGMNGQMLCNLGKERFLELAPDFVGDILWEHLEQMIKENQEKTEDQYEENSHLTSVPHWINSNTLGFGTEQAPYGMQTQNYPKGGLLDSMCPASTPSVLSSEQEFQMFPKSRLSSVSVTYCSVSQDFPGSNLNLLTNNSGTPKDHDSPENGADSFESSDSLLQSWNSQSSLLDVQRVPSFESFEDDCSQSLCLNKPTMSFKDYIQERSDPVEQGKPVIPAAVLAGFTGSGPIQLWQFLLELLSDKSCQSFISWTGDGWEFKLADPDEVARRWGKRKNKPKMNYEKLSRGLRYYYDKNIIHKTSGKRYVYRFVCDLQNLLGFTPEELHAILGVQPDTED
The gist of the method:
as §1

A further test addresses T10, ETV7 (Homo sapiens, UniProt Q9Y603 1-341).
T10 sequence: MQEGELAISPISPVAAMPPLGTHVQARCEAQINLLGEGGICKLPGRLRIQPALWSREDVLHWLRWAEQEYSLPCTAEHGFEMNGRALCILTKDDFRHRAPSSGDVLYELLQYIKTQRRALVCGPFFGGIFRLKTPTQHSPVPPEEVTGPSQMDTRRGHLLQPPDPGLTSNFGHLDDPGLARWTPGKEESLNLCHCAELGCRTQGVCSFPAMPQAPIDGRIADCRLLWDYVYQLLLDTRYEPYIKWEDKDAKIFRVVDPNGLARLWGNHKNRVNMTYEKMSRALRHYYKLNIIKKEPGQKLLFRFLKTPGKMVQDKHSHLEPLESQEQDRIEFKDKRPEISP
The method in brief: as §1

The target of another test is ETV6 (Homo sapiens, UniProt P41212 1-452). The method in brief: as §1
ETV6, sequence (P41212 whole entry): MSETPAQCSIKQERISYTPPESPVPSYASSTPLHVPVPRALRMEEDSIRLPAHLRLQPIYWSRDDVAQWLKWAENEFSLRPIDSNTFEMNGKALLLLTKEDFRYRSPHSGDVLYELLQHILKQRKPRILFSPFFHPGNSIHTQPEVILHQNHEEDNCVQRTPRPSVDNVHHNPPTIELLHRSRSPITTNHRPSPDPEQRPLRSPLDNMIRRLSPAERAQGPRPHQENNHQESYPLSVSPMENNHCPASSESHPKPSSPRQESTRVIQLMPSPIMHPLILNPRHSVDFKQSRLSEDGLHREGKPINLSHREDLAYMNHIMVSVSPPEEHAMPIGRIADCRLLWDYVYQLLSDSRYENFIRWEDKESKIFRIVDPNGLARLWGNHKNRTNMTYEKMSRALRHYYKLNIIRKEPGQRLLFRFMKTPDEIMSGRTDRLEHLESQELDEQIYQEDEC
A further test concerns the target T11, ELK1 (Homo sapiens, UniProt P19419 1-428).
T11 sequence: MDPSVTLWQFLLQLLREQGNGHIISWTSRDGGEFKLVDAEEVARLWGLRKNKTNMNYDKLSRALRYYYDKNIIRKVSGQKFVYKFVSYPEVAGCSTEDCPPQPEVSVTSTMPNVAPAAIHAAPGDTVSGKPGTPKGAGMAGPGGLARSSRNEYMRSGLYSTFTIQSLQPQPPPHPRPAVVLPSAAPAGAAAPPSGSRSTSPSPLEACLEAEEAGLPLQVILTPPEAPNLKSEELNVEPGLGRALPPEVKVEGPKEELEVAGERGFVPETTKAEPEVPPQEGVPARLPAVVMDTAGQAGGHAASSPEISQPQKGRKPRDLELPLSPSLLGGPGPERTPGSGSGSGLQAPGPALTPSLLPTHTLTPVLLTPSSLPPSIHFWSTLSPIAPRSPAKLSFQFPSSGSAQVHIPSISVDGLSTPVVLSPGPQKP
The method in brief:
as §1

ETV1, sequence (P50549 whole entry): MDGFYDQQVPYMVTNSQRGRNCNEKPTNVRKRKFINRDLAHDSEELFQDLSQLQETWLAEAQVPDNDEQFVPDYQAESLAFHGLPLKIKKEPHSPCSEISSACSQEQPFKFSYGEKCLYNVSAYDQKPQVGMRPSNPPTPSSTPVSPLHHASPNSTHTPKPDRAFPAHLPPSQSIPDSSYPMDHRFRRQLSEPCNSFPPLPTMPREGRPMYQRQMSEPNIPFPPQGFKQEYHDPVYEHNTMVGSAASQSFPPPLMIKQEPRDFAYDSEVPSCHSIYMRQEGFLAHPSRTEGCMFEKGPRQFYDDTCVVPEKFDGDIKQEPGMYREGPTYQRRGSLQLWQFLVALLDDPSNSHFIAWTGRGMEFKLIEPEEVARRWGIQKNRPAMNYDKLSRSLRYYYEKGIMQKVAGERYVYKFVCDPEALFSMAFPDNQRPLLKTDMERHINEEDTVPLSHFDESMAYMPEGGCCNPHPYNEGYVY

Take TCGTTG: the binding signal in the test with FLI1 was 1.01 fold enrichment (6-mer frequency, TF over GST control); with ELK4, 1.1 fold enrichment (6-mer frequency, TF over GST control); in the test with ETV2, 1.19 fold enrichment (6-mer frequency, TF over GST control); with ELF3, 1.07 fold enrichment (6-mer frequency, TF over GST control); in the test with ETV1, 1.02 fold enrichment (6-mer frequency, TF over GST control); with ERF, 1.03 fold enrichment (6-mer frequency, TF over GST control). For the same sequence, the binding signal with ETV3L is 1.1 fold enrichment (6-mer frequency, TF over GST control).
ACAAAG: the binding signal with FLI1 is 1.04 fold enrichment (6-mer frequency, TF over GST control); in the test with GABPA it was 1.03 fold enrichment (6-mer frequency, TF over GST control); with ELF1 it was 1.02 fold enrichment (6-mer frequency, TF over GST control); in the test with ELK3, 1.04 fold enrichment (6-mer frequency, TF over GST control); with ERF, 1.01 fold enrichment (6-mer frequency, TF over GST control); with ETS2 it was 1.01 fold enrichment (6-mer frequency, TF over GST control). In the test with ETV7, the binding signal was 1.01 fold enrichment (6-mer frequency, TF over GST control).
Take AGTTGC: the binding signal with FLI1 is 1.04 fold enrichment (6-mer frequency, TF over GST control); with ELK3 it was 1.03 fold enrichment (6-mer frequency, TF over GST control); in the test with ELK4, 1.02 fold enrichment (6-mer frequency, TF over GST control); in the test with ETV3L, 1.01 fold enrichment (6-mer frequency, TF over GST control); in the test with ETV7, 1.11 fold enrichment (6-mer frequency, TF over GST control); with ETV6, 1.03 fold enrichment (6-mer frequency, TF over GST control).
CATTGA: the binding signal is 1.06 fold enrichment (6-mer frequency, TF over GST control) with FLI1; 1.05 fold enrichment (6-mer frequency, TF over GST control) with ELK1; 1 fold enrichment (6-mer frequency, TF over GST control) in the test with GABPA; 1.11 fold enrichment (6-mer frequency, TF over GST control) with ELK4; 1 fold enrichment (6-mer frequency, TF over GST control) with ERF; 1.01 fold enrichment (6-mer frequency, TF over GST control) with ETV3L. Further, in the test with ETV7, the binding signal was 1.01 fold enrichment (6-mer frequency, TF over GST control).
